Data from PubChem BioAssay (NCI).
The panel holds about 83,000 compounds, 20% with a hit somewhere; the sample as a whole holds those more often.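 Values shown are percent growth following 48 h exposure of cells in 96-well plates to a single concentration of compound; below 10 was considered active.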 The source made the active and inactive calls.

Legend:
Test in all cases: NCI-60 one-dose screen, 48 h (100 = growth as untreated, 0 = no growth, -100 = all killed)
Details in all cases: 10 µM unless noted
SN12C renal = tested on: SN12C renal
UO-31 renal = tested on: UO-31 renal
TK-10 renal = tested on: TK-10 renal
ACHN renal = tested on: ACHN renal
CAKI-1 renal = tested on: CAKI-1 renal
A498 renal = tested on: A498 renal
CCRF-CEM leukemia = tested on: CCRF-CEM leukemia
MOLT-4 leukemia = tested on: MOLT-4 leukemia
SR leukemia = tested on: SR leukemia

Measured: growth

FC(F)(F)c1cccc(Nc2nc(-c3ccccc3)nc3ncccc23)c1
inactive: SN12C renal 75.8% | UO-31 renal 82.4% | TK-10 renal 94.2% | ACHN renal 76.2% | CAKI-1 renal 40.4%
active: A498 renal -4.48% | CCRF-CEM leukemia -21.6% | MOLT-4 leukemia 7.45% | SR leukemia -37.4%

COc1nc2c(c(=O)n1C)N=C1c3ccccc3C(=O)C1C(c1ccccc1)N2 (stereo not drawn)
inactive: SN12C renal 95.4% | UO-31 renal 78.9% | TK-10 renal 107% | ACHN renal 94% | A498 renal 89.1% | CCRF-CEM leukemia 103% | MOLT-4 leukemia 76.5%

COc1ccc(/C=C2\N=C(c3ccccc3)N(c3ccc(-c4nc5ccc(C)cc5s4)cc3)C2=O)cc1
inactive: SN12C renal 64.3% | UO-31 renal 34.2% | TK-10 renal 104% | ACHN renal 80.7% | CAKI-1 renal 61.9% | CCRF-CEM leukemia 61.9% | MOLT-4 leukemia 45.9% | SR leukemia 80.2%

CCOC(=O)C1=C(C)N=c2s/c(=C\c3ccccc3O)c(=O)n2C1c1ccc(OC)c2ccccc12 (stereo not drawn)
active: UO-31 renal -18.3% | CAKI-1 renal -11.4% | CCRF-CEM leukemia 2.51% | MOLT-4 leukemia -9.58%
inactive: SN12C renal 47.3% | TK-10 renal 10.8% | ACHN renal 33.5%

COc1cccc(C(=O)NC(c2ccc(C)cc2)c2cc(Cl)c3cccnc3c2O)c1 (stereo not drawn)
inactive: SN12C renal 12.6% | TK-10 renal 27% | ACHN renal 10.6% | MOLT-4 leukemia 11.4% | SR leukemia 11.3%
active: UO-31 renal -18.9% | CAKI-1 renal -3.64% | CCRF-CEM leukemia 8.88%

CCCCCCn1c(=N)n(CC(O)COc2cccc(C)c2)c2ccccc21 (stereo not drawn)
inactive: SN12C renal 28.6%
active: UO-31 renal -96.1% | TK-10 renal -86.4% | ACHN renal -52.9% | CAKI-1 renal -21.6% | A498 renal -13% | CCRF-CEM leukemia 1.25% | MOLT-4 leukemia -3.39% | SR leukemia -28.5%

CCC1=C[C@@H]2CN(C1)Cc1c([nH]c3ccccc13)[C@@](C(=O)OC)(c1cc3c(cc1OC)N(C)[C@H]1[C@@](O)(C(=O)OC)[C@H](OC(C)=O)[C@]4(CC)[C@@H]5C[C@@H]5CN5CC[C@]31[C@@H]54)C2
inactive: SN12C renal 19.3% | TK-10 renal 24.2% | ACHN renal 19.6% | CAKI-1 renal 24.9%
active: UO-31 renal 3.11% | A498 renal -24.5% | CCRF-CEM leukemia 1.97% | MOLT-4 leukemia -3.35% | SR leukemia -19.3%

Cc1[nH]c2ccccc2c(=O)c1CC=C(Cl)Cl
inactive: SN12C renal 48.2% | UO-31 renal 20.4% | TK-10 renal 43.4% | ACHN renal 26.8% | CAKI-1 renal 45.8% | CCRF-CEM leukemia 21.5% | MOLT-4 leukemia 19.3%
active: SR leukemia -8.18%

Cc1cccc2c(=O)c3c(sc12)c(NCCCNCCO)nc1ccccc13
inactive: SN12C renal 44.6% | UO-31 renal 34.8% | TK-10 renal 49.5% | CAKI-1 renal 24.8% | CCRF-CEM leukemia 15%
active: ACHN renal 9.89% | MOLT-4 leukemia -34% | SR leukemia -27.3%

CCn1c(-c2nonc2Nc2ccc(OC)cc2)nc2ccccc21
inactive: SN12C renal 109% | UO-31 renal 90.1% | TK-10 renal 101% | ACHN renal 108% | CAKI-1 renal 102% | CCRF-CEM leukemia 105% | MOLT-4 leukemia 116% | SR leukemia 110%

COc1ccc(C2c3ccc4ccccc4c3Oc3ncn(CCCn4ccnc4)c(=N)c32)cc1OC (stereo not drawn)
inactive: SN12C renal 61% | UO-31 renal 38% | TK-10 renal 52.6% | ACHN renal 67.4% | CAKI-1 renal 60.7% | A498 renal 40.3% | CCRF-CEM leukemia 42.1% | MOLT-4 leukemia 61.9% | SR leukemia 26.9%

COc1cc(OC)cc(N2C(=O)N(Cc3ccc(C(C)(C)C)cc3)c3ccccc3S2(=O)=O)c1
inactive: SN12C renal 86.1% | UO-31 renal 54% | TK-10 renal 97.8% | ACHN renal 81.2% | A498 renal 98.6% | CCRF-CEM leukemia 84.7% | MOLT-4 leukemia 93.3% | SR leukemia 41.8%

COc1cc(CNC(=O)Cc2ccccc2)ccc1OCc1cn(-c2ccc(F)cc2)nn1
inactive: SN12C renal 93.1% | UO-31 renal 80.7% | TK-10 renal 112% | ACHN renal 94.9% | CAKI-1 renal 91.2% | CCRF-CEM leukemia 100% | MOLT-4 leukemia 114% | SR leukemia 106%

COc1ccc(CCN2CCC(CN(C)Cc3cnn(-c4ccccc4)c3)CC2)cc1
inactive: SN12C renal 23.7% | UO-31 renal 12.7% | TK-10 renal 45.5% | ACHN renal 21.3% | CAKI-1 renal 15.7% | A498 renal 42.9%
active: CCRF-CEM leukemia 0.563% | MOLT-4 leukemia 3.15% | SR leukemia 5.6%

NNC(=O)CNC(=O)Nc1n[nH]c(=S)s1
inactive: SN12C renal 98.1% | UO-31 renal 73.6% | TK-10 renal 107% | ACHN renal 94.4% | CAKI-1 renal 98.3% | CCRF-CEM leukemia 93% | MOLT-4 leukemia 89.5%

COc1ccc(/C=C2\SC(=Nc3ccccc3)NC2=O)cc1
active: SN12C renal -39.9% | UO-31 renal -98.3% | TK-10 renal -92.3% | ACHN renal -70.9% | A498 renal -92.5% | CCRF-CEM leukemia -53.6% | MOLT-4 leukemia -59% | SR leukemia -33%

O=C(NC(=S)Nc1cccc(NC(=S)NC(=O)c2ccccc2)c1)c1ccccc1
inactive: SN12C renal 61.9% | UO-31 renal 84.6% | TK-10 renal 75.8% | ACHN renal 60.6% | A498 renal 104% | MOLT-4 leukemia 103% | SR leukemia 79.8%

O=C(NC1CCN(Cc2ccccc2)CC1)c1cc(C(=O)NC2CCN(Cc3ccccc3)CC2)cc(C(=O)NC2CCN(Cc3ccccc3)CC2)c1
inactive: SN12C renal 69.2% | TK-10 renal 80.8% | ACHN renal 94.5% | CAKI-1 renal 12.2% | A498 renal 96.1% | MOLT-4 leukemia 45.8% | SR leukemia 20.1%
active: UO-31 renal -29.8% | CCRF-CEM leukemia 2.34%

O=C1c2cc(Cl)ccc2Oc2cc([N+](=O)[O-])ccc2N1c1ccc(F)cc1F
inactive: SN12C renal 101% | TK-10 renal 112% | ACHN renal 90.6% | CAKI-1 renal 59% | A498 renal 91.3% | CCRF-CEM leukemia 85.3% | MOLT-4 leukemia 57.4%

O=C(Cc1ccccc1)NC(c1ccc(Cl)cc1)c1c(O)ccc2ccccc12 (stereo not drawn)
inactive: SN12C renal 14.9% | TK-10 renal 17.1% | CCRF-CEM leukemia 13.4%
active: UO-31 renal -7.48% | CAKI-1 renal 4.37% | MOLT-4 leukemia 9.11%

COc1ccc(/C=C/C(=O)c2ccc3cc(OC)c(OC)cc3c2)cc1OC
inactive: SN12C renal 32.2% | TK-10 renal 65.1% | ACHN renal 55.4% | CAKI-1 renal 30.2% | A498 renal 70.9% | CCRF-CEM leukemia 32.8% | MOLT-4 leukemia 30.7%
active: SR leukemia 3.83%

COc1cc(/C=C2\CCC/C(=C\c3cc(CN4CCCCC4)c(O)c(OC)c3)C2=O)cc(CN2CCCCC2)c1O
active: SR leukemia 6.77%
inactive: SN12C renal 72.5% | TK-10 renal 115% | CAKI-1 renal 106% | A498 renal 90.9% | CCRF-CEM leukemia 45.7% | MOLT-4 leukemia 49.8%

Cc1cccc2c(=O)c3c(sc12)c(N1CCNCC1)nc1ccccc13
active: SR leukemia -17%
inactive: SN12C renal 69.8% | UO-31 renal 36.7% | TK-10 renal 86.3% | CAKI-1 renal 54.8% | CCRF-CEM leukemia 62.4% | MOLT-4 leukemia 33.8%

COc1ccc(Cn2c(Br)c3c(c2-c2cc(OC)c(OC)c(OC)c2)CCc2sc(NC(=O)c4ccc(OC)cc4)nc2-3)cc1
inactive: SN12C renal 85% | TK-10 renal 110% | CAKI-1 renal 78% | A498 renal 86.7% | CCRF-CEM leukemia 79% | MOLT-4 leukemia 75.7% | SR leukemia 76.2%

O=C(O)CCCN1C(=O)C2C3CCC(C3)C2C1=O (stereo not drawn)
inactive: SN12C renal 103% | UO-31 renal 90.5% | TK-10 renal 98.2% | CAKI-1 renal 97.2% | A498 renal 105% | CCRF-CEM leukemia 108% | MOLT-4 leukemia 104% | SR leukemia 112%

CC1=C(CC(=O)c2cccc([N+](=O)[O-])c2)C(=O)c2ccccc2C1=O
active: SN12C renal -36% | TK-10 renal -43.1% | CAKI-1 renal -28.1% | CCRF-CEM leukemia 4.59% | SR leukemia -46.1%
inactive: ACHN renal 13.8% | A498 renal 68% | MOLT-4 leukemia 36.5%

O=CCCCC(O)C=O (stereo not drawn)
inactive: SN12C renal 97.6% | TK-10 renal 104% | ACHN renal 103% | CAKI-1 renal 101% | A498 renal 98.7% | CCRF-CEM leukemia 102% | MOLT-4 leukemia 94% | SR leukemia 90.5%

CC1CCCCN1CCCNC(=O)c1ccc2c(c1)sc1nc(-c3ccc(F)cc3)cn12 (stereo not drawn)
inactive: SN12C renal 99.6% | TK-10 renal 90.4% | ACHN renal 101% | CAKI-1 renal 97.4% | A498 renal 83.7% | CCRF-CEM leukemia 82.8% | MOLT-4 leukemia 85.7%

CCOC(=O)C1(C(=O)OCC)N=C(c2ccccc2)C=C1c1ccccc1
inactive: SN12C renal 89.8% | TK-10 renal 112% | ACHN renal 87.7% | CAKI-1 renal 83.1% | A498 renal 84.4% | CCRF-CEM leukemia 77.5% | MOLT-4 leukemia 81.1% | SR leukemia 69.7%

COc1ccc(CSc2nnc(SCC(=O)Nc3ccc(Cl)cc3)s2)cc1
inactive: SN12C renal 68.5% | UO-31 renal 52.8% | TK-10 renal 96.3% | CAKI-1 renal 38% | A498 renal 85.6% | CCRF-CEM leukemia 53.3% | MOLT-4 leukemia 58% | SR leukemia 86.1%

CC(=O)c1ccc(Cc2ccc(C(C)=O)s2)s1
inactive: SN12C renal 98% | UO-31 renal 88.2% | TK-10 renal 94.9% | CAKI-1 renal 96.4% | CCRF-CEM leukemia 95.5% | MOLT-4 leukemia 83.2% | SR leukemia 89.4%
active: A498 renal -68.7%
